Several values for one entry are separate records, joined by “and”; a condition that tells them apart may be missing. Equal values may be shown once. Results filed as inconclusive are left out. Where a structure was tested more than once in an assay, its records may differ in their call. Activity calls are given as the source filed them. Unless noted, the call rests on the fitted dose curve; in most records, active means well fitted curve in the direction sought with a large enough effect; inconclusive means small, poorly fitted or top-dose-only effect, or another doubt; inactive means no such curve, though single readings can be large; an effect the other way counts as inactive or inconclusive. Peptide text beside a SMILES is read from it.

The subject of one test is WaGa. In words: qHTS assay to identify novel small-molecules to repurpose for Merkel cell carcinoma treatment (AID 1296009). Further: nearly all actives have a fitted effect of over 60% in size. Further: potency means the concentration at half of the fitted maximal effect. Particulars: MCC and control cell lines, CellTiter-Glo viability, 72 h; series mostly up to 46 µM. The method, boiled down: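 Luminescence from CellTiter-Glo, read 10 min after addition at room temperature, reported viability following a 72 hr, 37 degree celsius treatment with NPC or MIPE compounds in titration; values normalized to plate controls.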

In the next test the test system is C33A. In words: Primary qHTS to identify gynecologic anti-cancer compounds using libraries of approved drugs and bioactive compounds (AID 1345084). Further: nearly all actives have a fitted effect of over 55% in size. Further: potency means the concentration at half of the fitted maximal effect. Particulars: Gynecologic cancer cell panel viability, ATPlite luminescence, 48 h; series mostly up to 57.5 µM. The method, boiled down: (§1)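 Five-point cytotoxicity, 48 h drug exposure at 37 C, 5% CO2, on cells seeded 16 h beforehand. ATP content read by ATPlite luminescence.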
For orientation: Quantitative high-throughput screening tests each substance at several concentrations.

The next test deals with CAOV3. The description is as above. Particulars: Gynecologic cancer cell panel viability, ATPlite luminescence, 48 h; series mostly up to 57.5 µM. The method in brief:
as §1
(In ATP-based viability assays light output follows the ATP content of the culture.)

For another test, the system named is CASKI. The test is described as above. Particulars: Gynecologic cancer cell panel viability, ATPlite luminescence, 48 h; series mostly up to 57.5 µM. The method, boiled down: as §1
The next test has as its system Es-2. The test is described as above. Particulars: Gynecologic cancer cell panel viability, ATPlite luminescence, 48 h; series mostly up to 57.5 µM. The method in brief:
as §1

For a further test, the system named is HeLa. Described as above. Particulars: Gynecologic cancer cell panel viability, ATPlite luminescence, 48 h; series mostly up to 57.5 µM. The method in brief: as §1
A further test deals with Hek293T. The description is as above. Particulars: Gynecologic cancer cell panel viability, ATPlite luminescence, 48 h, control line for the selectivity index; series mostly up to 57.5 µM. The method in brief: as §1
In the next test the test system is JEG-3. The test is described as above. Particulars: Gynecologic cancer cell panel viability, ATPlite luminescence, 48 h; series mostly up to 57.5 µM. The method, boiled down:
as §1

The next test concerns OV90. The description is as above. Particulars: Gynecologic cancer cell panel viability, ATPlite luminescence, 48 h; series mostly up to 57.5 µM. The method, boiled down:
as §1

The subject of a further test is PA-1. The description is as above. Particulars: Gynecologic cancer cell panel viability, ATPlite luminescence, 48 h; series mostly up to 57.5 µM. The method in brief:
as §1

The next test has as its system SKOV3. The test is described as above. Particulars: Gynecologic cancer cell panel viability, ATPlite luminescence, 48 h; series mostly up to 57.5 µM. The method in brief: as §1
For a further test, the system named is Tov-21-G. The test is described as above. Particulars: Gynecologic cancer cell panel viability, ATPlite luminescence, 48 h; series mostly up to 57.5 µM. The method in brief:
as §1

The test system of a further test is Tov112D. The description is as above. Particulars: Gynecologic cancer cell panel viability, ATPlite luminescence, 48 h; series mostly up to 57.5 µM. The method in brief: as §1
A short description of test [1]: Drug repurposing screens with cells derived from glioblastoma tumor samples (AID 1345199). Further: nearly all actives have a fitted effect of over 40% in size. Further: potency means the concentration at half of the fitted maximal effect. On activity, negative = cell killing: on the % scale 0 is the no-effect control and ±100 the full control effect. Particulars: GBM patient neurospheres viability, ATP luminescence, 48 h. The method in brief: (§2)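 Primary testing used CD133+ neurospheres from four GBM patients, seven concentrations, 48 h exposure and ATP-based viability; confirmation added three slower-growing patient lines.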

In a further test the test system is astro. The description is as above. Particulars: viability, ATP luminescence, 48 h; series mostly up to 45.9 µM. The method, boiled down:
as §2

Test [2] concerns the target Nuclear receptor subfamily 1 group I member 2 (Rattus norvegicus) (UniProt Q9R1A7). In words: qHTS assay for small molecule activators of the rat pregnane X receptor (rPXR) signaling pathway (AID 651751; call rule not given here; further: 0% is about no effect). Particulars: rPXR reporter cells, luciferase (One-Glo), 24 h.
[3] abbreviates: at 20 µM (top of the series), tumour line C.
[4] abbreviates: at 21.2 µM (top of the series), tumour line B.
Setting [5] is: at 21.2 µM (top of the series), tumour line D.
[6] abbreviates: at 45.9 µM (top of the series), tumour line B.
Where [7] appears, read: at 45.9 µM (top of the series), tumour line D.
[8] abbreviates: at 46.1 µM (top of the series), tumour line C.

Sequence of Nuclear receptor subfamily 1 group I member 2 (Rattus norvegicus) (Q9R1A7 whole entry, looked up): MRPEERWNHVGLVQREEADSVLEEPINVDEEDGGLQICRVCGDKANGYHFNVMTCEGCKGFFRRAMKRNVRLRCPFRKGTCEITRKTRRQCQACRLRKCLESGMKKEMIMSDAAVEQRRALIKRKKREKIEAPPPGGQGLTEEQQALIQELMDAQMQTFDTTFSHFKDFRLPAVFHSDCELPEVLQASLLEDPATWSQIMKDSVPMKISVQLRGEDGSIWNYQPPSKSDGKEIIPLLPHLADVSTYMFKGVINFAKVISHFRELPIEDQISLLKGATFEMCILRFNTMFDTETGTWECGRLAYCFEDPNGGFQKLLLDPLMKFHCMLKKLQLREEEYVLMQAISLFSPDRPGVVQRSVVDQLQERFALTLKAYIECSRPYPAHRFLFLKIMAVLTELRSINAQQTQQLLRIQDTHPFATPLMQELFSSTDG

Consider `O=c1c(O)c(-c2cc(O)c(O)c(O)c2)oc2cc(O)cc(O)c12`, for which, in the test on WaGa, the Potency entry is “inactive”.
Regarding `COc1ccc2cc([C@H](C)C(=O)O)ccc2c1`, the Potency result in the test with WaGa, with C33A, in the test with CAOV3, in the test on CASKI, with Es-2 and in the test on HeLa was “inactive” in each case. The Potency entry with Hek293T, in the test with JEG-3, in the test on OV90, with PA-1, in the test with SKOV3 and in the test on Tov-21-G was “inactive” throughout. In addition, the Potency entry with Tov112D and in the test on astro was “inactive” throughout. In addition, the activity, negative = cell killing in test [1] (setting [3]) is -12.8% (inactive); in test [1] (setting [4]) it was -16.1% (inactive); in [1] (setting [5]) it was -8.68% (inactive).
Turning to `C[C@H](Cc1ccc(O)c(O)c1)[C@@H](C)Cc1ccc(O)c(O)c1`, the Potency in the test on WaGa is 18.7 µM (active).
Take `Cc1cc2cc3c(C)cc(=O)oc3c(C)c2o1`: the Potency result with WaGa is “inactive and 4.69 µM (active)”. For the same molecule, the Potency result in the test on C33A, in the test with CAOV3, in the test with CASKI, in the test with Es-2, in the test with HeLa and in the test with Hek293T was “inactive” throughout. Also, the Potency result with JEG-3, in the test with OV90, in the test with PA-1, in the test with SKOV3, in the test on Tov-21-G and with Tov112D was “inactive” throughout. Further, the Potency entry in the test on astro is “inactive”. The activity, negative = cell killing in [1] (setting [3]) is -6.21% (inactive); in [1] (setting [4]), -13.8% (inactive); in [1] (setting [5]), -30.4% (inactive).
Take `N=C(N=C(N)N)N1CCOCC1`: the Potency result in the test with WaGa, with C33A, in the test on CAOV3, in the test on CASKI, with Es-2 and with HeLa was “inactive” throughout. For the same molecule, the Potency result in the test with Hek293T, in the test with JEG-3, in the test on OV90, with PA-1, in the test with SKOV3 and with Tov-21-G was “inactive” in each case. Also, the Potency result in the test on Tov112D and with astro was “inactive” in each case. Besides, the activity, negative = cell killing was 4.28% (inactive) in [1] (setting [4]) and -14.6% (inactive) in test [1] (at 21.3 µM (top of the series), tumour line A).
Consider `Cc1ccc(C)c(OCCCC(C)(C)C(=O)O)c1`, for which the Potency entry in the test with WaGa, in the test with C33A, with CAOV3, in the test on CASKI, in the test with Es-2 and in the test on HeLa was “inactive” in each case. Also, the Potency result in the test with Hek293T, with JEG-3, in the test on OV90, in the test on PA-1, in the test with SKOV3 and in the test on Tov-21-G was “inactive” throughout. The Potency result with Tov112D and in the test on astro was “inactive” in each case. In addition, the activity, negative = cell killing is -12.7% (inactive) in test [1] (setting [6]); -0.928% (inactive) in test [1] (setting [7]); -17.6% (inactive) in test [1] (at 46 µM (top of the series), tumour line A); -8.64% (inactive) in [1] (setting [8]). Besides, the max response in [2] was -0.498% (inactive) and -3.12% (inactive).
On to `CCOC(=O)C(C)Oc1cccc2c(=O)n(CC(=O)Nc3ccc4c(c3)OCCO4)ccc12` (stereo not given), for which the Potency result in the test on WaGa is “inactive”.
On the same count and under the same terms, next, `CC(C)c1ccc2c(c1)c(SC(C)(C)C)c(CC(C)(C)C(=O)O)n2Cc1ccc(Cl)cc1`: “inactive”.
As to `Clc1ccc2c(N3CCN(CCCN4CCN(c5ccnc6cc(Cl)ccc56)CC4)CC3)ccnc2c1`, the Potency result in the test on WaGa was “inactive”.
As to `COC(=O)C1=C(C)NC(C)=C(C(=O)OC(C)C)C1c1cccc2nonc12` (stereo not given), the Potency result in the test on WaGa, with C33A, in the test with CAOV3, in the test on CASKI, with Es-2 and in the test with HeLa was “inactive” in each case. Moreover, the Potency entry with Hek293T, in the test with JEG-3, in the test on OV90, in the test on PA-1, with SKOV3 and with Tov-21-G was “inactive” in each case. Also, the Potency entry in the test with Tov112D and in the test on astro was “inactive” each time. Moreover, the activity, negative = cell killing in [1] (setting [3]) is -16.7% (inactive); in test [1] (setting [4]), -11.5% (inactive); in test [1] (setting [5]), -1.17% (inactive).
For the molecule `C[C@@H](c1ncncc1F)[C@](O)(Cn1cncn1)c1ccc(F)cc1F`, the Potency entry in the test with WaGa was “inactive”.
The same measure, in the same setting: next, `COc1cc2c(cc1OC)C1CC(=O)C(CC(C)C)CN1CC2` (stereo not given): “inactive”.
As to `COC(=O)[C@H](Cc1ccccc1)NC(=O)[C@@H](N)CC(=O)O` (H-Asp-Phe-OMe), the Potency entry with WaGa, with C33A, in the test with CAOV3, in the test on CASKI, in the test on Es-2 and in the test with HeLa was “inactive” each time. The Potency result with Hek293T, in the test on JEG-3, in the test with OV90, in the test with PA-1, with SKOV3 and with Tov-21-G was “inactive” in each case. In addition, the Potency entry with Tov112D and in the test on astro was “inactive” in each case. For the same molecule, the activity, negative = cell killing in test [1] (setting [6]) was -10.7% (inactive) and -0.538% (inactive); in test [1] (setting [7]) it was -6.33% (inactive) and -21.9% (inactive); in test [1] (setting [8]) it was -19.7% (inactive) and -4.06% (inactive). Moreover, the max response in test [2] is -0.463% (inactive) and 3.11% (inactive).
As for `O=C(O)c1cn(-c2ccc(F)cc2)c2cc(N3CCNCC3)c(F)cc2c1=O`, the Potency result in the test with WaGa, in the test on C33A, in the test with CAOV3, in the test with CASKI, with Es-2 and with HeLa was “inactive” throughout. For the same molecule, the Potency result with Hek293T, with JEG-3, in the test on OV90, with PA-1, with SKOV3 and in the test with Tov-21-G was “inactive” in each case. In addition, the Potency result in the test with Tov112D and with astro was “inactive” each time. In addition, the activity, negative = cell killing in test [1] (setting [6]) was -14.1% (inactive); in [1] (setting [7]) it was -2.04% (inactive); in [1] (setting [8]), 0.795% (inactive).
For the molecule `Clc1ccc(C(Cn2ccnc2)OCc2c(Cl)cccc2Cl)c(Cl)c1` (stereo not given), the Potency was 23.7 µM (active) and inactive in the test on WaGa; 7.94 µM (active) in test [1] (tumour line A); 7.08 µM (active) in test [1] (tumour line D). In addition, the Potency entry in the test on C33A, with CAOV3, with CASKI, in the test on Es-2, in the test with HeLa and in the test on Hek293T was “inactive” throughout. In addition, the Potency result in the test with JEG-3, in the test on OV90, in the test with PA-1, with SKOV3, in the test on Tov-21-G and with Tov112D was “inactive” in each case. Also, in test [1] (setting [3]), the activity, negative = cell killing is -9.14% (inactive).
As for `S=c1nc[nH]c2nc[nH]c12`, the Potency is 1.19 µM (active) and 2.96 µM (active) with WaGa; 10 µM (active) in the test on C33A; 2.51 µM (active) in the test on CASKI; 5.62 µM (active) with Es-2; 5.62 µM (active) with HeLa; 15.8 µM (active) with Hek293T. The Potency was 3.55 µM (active) in the test on JEG-3; 7.08 µM (active) with OV90; 3.16 µM (active) with PA-1; 3.16 µM (active) with Tov-21-G; 8.91 µM (active) in the test with Tov112D; 5.01 µM (active) in [1] (tumour line A). Also, the Potency result in the test with CAOV3, in the test with SKOV3 and with astro was “inactive” each time. The activity, negative = cell killing in test [1] (setting [8]) is -28% (inactive).

Values taken from PubChem BioAssay (NCATS).
